Screening results (PubChem)
Lmaj promast: reduces viability of Leishmania major promastigotes. resazurin fluorescence viability. inhibition, % at 10 µM. actives 9% (n = 200,000); in the data active means inhibition above about 50%;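 further: promastigotes grown with compound for 44 hours at 28 °C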
CHOP inhibitor: blocks CHOP induction under ER stress | actives 3.8% (n = 220,000) | inhibition, % at 10 µM | CHO-K1 CHOP-promoter luciferase, tunicamycin-induced, 15-18 h;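 active means compounds that reduced the stress-induced luciferase reporter signal by more than about 70% of percent inhibition, limit read from the data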;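 further: 0% = tunicamycin plus vehicle and 100% = wells without tunicamycin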
Arbovirus inh: blocks arbovirus infection; arbovirus infection cell-based antiviral screen; inhibition, % at 10 µM; actives 0.37% (n = 200,000); AID 1251; in the data active means inhibition above about 30%
WT yeast gro inh: growth inhibition of WT yeast, mitochondrial fusion screen; inhibition, % at 10 µM; actives 2.1% (n = 190,000); mitochondrial fusion phenotypic screen, WT strain; in the data active means inhibition above about 58%; tested in S. cerevisiae
* = called active by the depositor; / = no result shown. A selection: hits, their analogues and other compounds. The true share with any hit is near 12%.

SMILES	Lmaj promast	CHOP inhibitor	Arbovirus inh	WT yeast gro inh
S=C(Nc1ccccc1Cl)NC1CCC(NC(=S)Nc2ccccc2Cl)CC1 (stereo not given)	-6	34	-2	1
N/C(=N\OC(=O)COc1ccc2ccccc2c1)c1cccnc1	-3	10	13	5
CCOC(=O)C1CCN(CC(O)COc2ccc(C(C)(C)C)cc2)CC1 (stereo not given)	92*	37	17	40
O=C(Cn1ncc2c(=O)oc3ccccc3c21)Nc1nc2ccccc2s1	6	88*	-2	-16
O=C(/C=C/c1ccc(Br)cc1)N1CCN(c2cccc(C(F)(F)F)c2)CC1	-4	38	-17	42
CCOC(=O)c1c(C)n(-c2ccccc2)c2ccc(O)c(CN(C)C)c12	94*	-16	-20	21
Cc1cc(C)c2[nH]c(=O)c(C(c3nnnn3C(C)(C)C)N(Cc3ccco3)CC3CCCO3)cc2c1 (stereo not given)	45	50	-6	6
COc1cc([C@H]2c3[nH]c4ccccc4c3C[C@H]3C(=O)N4[C@@H](c5cc(OC)c(OC)c(OC)c5)c5[nH]c6ccccc6c5C[C@H]4C(=O)N23)cc(OC)c1OC	-4	96*	-24	4
CCOc1ccc(Nc2ncnc3c2cnn3-c2ccccc2)cc1	-8	101*	4	15
CCOC(=O)CNc1ccc(OC(F)(F)F)cc1	/	16	/	/
COc1ccccc1CCNCc1ccc(OC)c(OCc2ccccc2)c1	100*	82*	-33	-6
N#CC1=C(N)OC2=C(CCc3ccccc32)C1c1ccccc1 (stereo not given)	16	100*	-31	90
CCc1ccc(-c2ccc(C(=O)C(F)(F)F)[nH]2)cc1	2	8	2	-3
CCOC(=O)c1cc(-c2ccccc2)sc1NC(=O)COC(=O)c1ccc(Cl)c(S(N)(=O)=O)c1	91*	46	-14	5
CCOc1ccc(-c2csc(NC(=O)CSCC(=O)O)n2)c2ccccc12	-11	-16	32*	-6
CCCc1nc(SCc2ccccn2)c2c(=O)n(C)c(=O)n(C)c2n1	2	70*	-10	5
CCN1/C(=C2\SC(=S)N(Cc3ccccc3)C2=O)Sc2ccccc21	-5	-1	-4	1
Cc1cccc(/C=N/NC(=O)c2cc(-c3cccnc3)nc3c2c(C)nn3-c2ccccc2)c1	62*	25	-20	17
CCc1nc(Nc2ccncc2)c2oc3ccccc3c2n1	100*	/	-6	9
CCOC(=O)C(C)On1c(-c2ccccc2)nc2ccc([N+](=O)[O-])cc21 (stereo not given)	8	6	-4	18
COCCNC(=S)Nc1ccc2nc(N3CCCC3)cc(C)c2c1	100*	39	5	15
CCCCn1nnc(NC(=S)NC(=O)c2ccc(-c3cccc(Cl)c3Cl)o2)n1	-6	4	-1	78*
Fc1ccc(-n2nnc(-c3cnc4ccccc4c3)n2)cc1	-2	72*	6	11
N#C/C(=C\c1ccc(-c2cccc([N+](=O)[O-])c2)o1)C(=O)Nc1nc(-c2cccs2)cs1	/	-14	/	/
CCOc1ccc(N(Cc2ccccc2F)C2=NC3CS(=O)(=O)CC3S2)cc1 (stereo not given)	48	-14	-13	25
SMILES	Lmaj promast	CHOP inhibitor	Arbovirus inh	WT yeast gro inh
OC(COc1cccc2ccccc12)CN1CCCC1 (stereo not given)	100*	4	-6	6
CCOC(=O)c1cnc(Nc2nc3ccccc3o2)nc1CSC(=S)N(CC)CC	100*	-90	-5	32
Cc1ccc(C)c(S(=O)(=O)N(C(=O)c2ccncc2)c2ccc(OC(=O)c3ccncc3)cc2)c1	5	-1	1	8
Cc1c(C(=O)OCC2CCCO2)[nH]c2c1C(=O)CC(c1ccc(N(C)C)cc1)C2 (stereo not given)	14	34	-5	5
CCCCCCN1C=C/C(=C\C=C(C#N)C#N)c2ccccc21	8	69	-9	47
O=C(NCCc1c[nH]c2ccccc12)/C(=C/c1cccnc1)NC(=O)c1ccco1	-3	2	-3	-12
CCn1cc(CNC(=O)c2cc(-c3ccccc3OC)nc3ccccc23)c(C)n1	-3	5	1	-8
O=C(CN1C(=O)S/C(=C\C=C\c2ccccc2)C1=O)Nc1ccccc1C(=O)O	/	0	/	/
CC(=O)N1CCc2ccc(S(=O)(=O)N3CCN(C)CC3)cc21	53*	-5	7	-1
O=C(CCCc1c[nH]c2ccccc12)NCC1COc2ccccc2O1 (stereo not given)	55*	2	-1	14
Cc1ccc(/C=C2/SC(=O)NC2=S)o1	5	28	4	-2
COc1ccc(OCCCC(=O)Nc2nc(-c3ccccn3)cs2)cc1	100*	-103	-3	54
CN(C)S(=O)(=O)N1CCCC(C(=O)c2ccc(-c3ccccc3)c(F)c2)C1 (stereo not given)	2	27	0	42
NC(=O)CC[C@H](NC(=O)c1ccc(F)cc1)C(=O)OCC(=O)NCc1ccc(F)cc1	0	10	6	-6
COCCN(Cc1cc2ccc(C)cc2n2nnnc12)Cc1nnnn1C(C)(C)C	1	-10	-5	3
NC(=O)c1ccc(N=Cc2ccc([N+](=O)[O-])s2)cc1	100*	-24	-44	6
